{"source": "PubChem BioAssay AID687021", "about": "(Broad Institute, 2013)", "note": "Calls of active or inactive are those of the source.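 The calls were made as follows: active = compounds lowering luciferase light whose fitted half-effect concentration is at most twice the top tested dose; inconclusive = flat curve with 30 to 70% inhibition, or poor fit; inactive = the rest.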"}
{"experiment": "luciferase signal loss, tTA control fusion, HeLa F-luc tTA cells, dry powder, counter-screen for HIV Env fusion inhibitor project, dose response (AID 687021)", "conditions": "luciferase luminescence counterscreen; series mostly up to 35 µM"}
{"smiles": "Cc1ccc(C)n1-c1ccc(C(=O)O)c(O)c1", "outcome": "inactive"}
{"smiles": "Cc1ccc(S(=O)(=O)N(C)C[C@@H]2Oc3ccc(NS(=O)(=O)c4c(C)noc4C)cc3CC(=O)N([C@H](C)CO)C[C@@H]2C)cc1", "outcome": "inactive"}
{"smiles": "Cc1ccc(S(=O)(=O)Nc2cccc3c2O[C@@H](CN(C)Cc2ccc(Cl)c(Cl)c2)[C@@H](C)CN([C@H](C)CO)C3=O)cc1", "outcome": "inactive"}
{"smiles": "C[C@@H]1CN([C@H](C)CO)C(=O)c2cccc(NC(=O)C3CCCCC3)c2O[C@H]1CN(C)Cc1ccccc1", "outcome": "inactive"}
{"smiles": "CC1(C)CC(NC(=O)C(=O)Nc2ccc(Cl)cc2)CC(C)(C)N1", "outcome": "inactive"}
{"smiles": "O=S(=O)(NCc1ccncc1)c1ccc2c(c1)OCCO2", "outcome": "inactive"}
{"smiles": "CCOc1ccc(S(=O)(=O)NC(C)c2ccncc2)cc1", "note": "(stereo not given)", "outcome": "inactive"}
{"smiles": "Nc1nonc1C(=O)NCCNCc1c(OCc2ccccc2F)ccc2ccccc12", "outcome": "inactive"}
{"smiles": "COc1ccc(-c2cc(C(=O)NNC(=S)NC(=O)c3c(-c4ccccc4)noc3C)[nH]n2)cc1", "outcome": "inactive"}
{"smiles": "COc1ccc2c(c1)[nH]c1c(N3CCN(Cc4ccc5c(c4)OCO5)CC3)ncnc12", "outcome": "inactive"}
{"smiles": "COc1ccccc1CCNCc1ccc(OC)c(OCc2ccccc2)c1", "outcome": "inactive"}
{"smiles": "Oc1ccc(CNc2ccccc2F)c2cccnc12", "outcome": "inactive"}
{"smiles": "Cc1oc(-c2ccc(Cl)cc2)nc1CN1CCCC(C(=O)NCc2cccnc2)C1", "note": "(stereo not given)", "outcome": "inactive"}
{"smiles": "Cc1noc(C)c1S(=O)(=O)Nc1cccc2c1O[C@@H](CN(C)Cc1ccc(C(F)(F)F)cc1)[C@H](C)CN([C@H](C)CO)C2=O", "outcome": "inactive"}
{"smiles": "COc1ccc(S(=O)(=O)NCc2ccncc2)cc1OC", "outcome": "inactive"}
